# Source: PubChem (National Center for Advancing Translational Sciences (NCATS))
# Only some compounds are listed: those with a hit (about 7.9% of all), similar ones and a draw of the others.
# SW480 rereplic – DNA re-replication induction in SW480 cells | SW480 DNA re-replication, Hoechst DNA content imaging, 48 h | Potency, µM (titrated, usually from 46.1 µM), without a hit: at the top dose re-replication activation, hits mostly activators | 340,000 tested, 1.8% active | AID 624297; further: % of control where 0% means no effect; nearly all actives have a fitted effect of over 55% in size
#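 Image-based read-out: total Hoechst fluorescence of nuclei (405 nm excitation, 500-530 nm emission), with hits raising the fraction of high-intensity nuclei. SW480 colon cells incubated 48 hr with compounds at 37 C.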
# HT1080-NT tox – kills 2HG-producing HT-1080-NT fibrosarcoma cells; HT-1080-NT fibrosarcoma viability, CellTiter-Glo ATP luminescence, 48 h; Potency, µM (highest dose often 46.1 µM), for the others: top-dose activity, negative = less viability, hits mostly cytotoxic; 360,000 tested, 1.6% active; AID 686970;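 further: NT is the 2HG producing partner of a matched IDH1 knockdown line; 0% = DMSO-treated cells and -100% = media-only wells without cells; nearly all actives have a fitted effect of over 55% in size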
#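 Compounds were tested in concentration-response format on HT-1080-NT cells for 48 hours at 37 degrees C. Cell viability came from CellTiter-Glo luminescence; curves were classified by r2, response magnitude and activity.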
# KB-V1 cytotox – KB-V1 MDR subline cytotoxicity; KB-V1 MDR cells viability, CellTiter-Glo, 72 h; Potency, µM (doses to about 46.1 µM), most hits filed as cytotoxic; 400,000 tested, 3.4% active; AID 1347076; further: on the % scale 0 is the no-effect control and ±100 the full control effect; nearly all actives have a fitted effect of over 60% in size
#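 Luminescent ATP read-out (CellTiter-Glo, 10 min) measures survival of drug-selected KB-V1 MDR cells after 72 h, 37 degrees C compound exposure. Medium: phenol-red-free DMEM, 10% FBS. Values from fitted concentration-response curves.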
# KB-3-1 tox – KB-3-1 parental cell cytotoxicity. KB-3-1 viability, CellTiter-Glo ATP luminescence, 72 h. Potency, µM (series often up to 46.1 µM), most hits filed as cytotoxic. 400,000 tested, 1.4% active. AID 1347075; further: on the % scale 0 is the no-effect control and ±100 the full control effect; nearly all actives have a fitted effect of over 60% in size
#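 Multi-concentration cytotoxicity screen in KB-3-1 cells grown in DMEM lacking phenol red with 10% FBS. After 72 h at 37 °C with compound, ATP-dependent luminescence was recorded.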
# MCF10A rerep – induces DNA re-replication in MCF 10a normal breast cells | MCF 10A DNA re-replication, Hoechst nuclear intensity, 48 h | 350,000 tested, 2.9% active | Potency, µM (highest dose often 46.1 µM), for inactives: at the top dose activity, positive = re-replication, actives largely listed as activators; further: % of control where 0% means no effect; nearly all actives have a fitted effect of over 50% in size
# HT1080 IDH1KD tx – toxicity to HT-1080 IDH1 knockdown cells (counter line) | HT-1080 IDH1 knockdown viability, ATP luminescence, 48 h | Potency, µM (highest dose often 46.1 µM), for inactives: at the top dose activity, negative = toxicity, most hits filed as cytotoxic | 360,000 tested, 2% active;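 further: 0% = DMSO wells and -100% = cell-free medium wells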
#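 Using the IDH1-knockdown HT-1080 line run in the same batch and compound series as the NT line, viability after 48 h at 37 °C was determined by CellTiter-Glo luminescence and expressed as % activity.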
# An asterisk follows results filed as active; i = inactive; u = inconclusive; x = no result shown; [ ] = another dose, or the depositor's remark. The call rests on the fitted dose curve; in most records, active means well fitted curve in the direction sought with a large enough effect; inconclusive means small, poorly fitted or top-dose-only effect, or another doubt; inactive means no such curve, though single readings can be large; an effect the other way counts as inactive or inconclusive. Potency means the concentration at half of the fitted maximal effect.
SMILES,SW480 rereplic,HT1080-NT tox,KB-V1 cytotox,KB-3-1 tox,MCF10A rerep,HT1080 IDH1KD tx
Nc1ccc(C(=O)n2c3ccccc3c3ccccc32)cc1,3.26µM*,u,1.84µM*,2.31µM*,u,0.92µM*
S=C(NCc1ccccc1)C(=S)NCc1ccccc1,-3.0%,1.2%,i,i,0.1%,-0.4%
C/C(=N\NC(=O)c1ccc(CN(C)S(=O)(=O)c2ccc(C)cc2)cc1)c1ccc(OC(F)F)cc1,-16.4%,-18.4%,2.59µM*,10.3µM*,u,-29.4%
CCCCCOc1ccc(NC(=O)C(=O)NCC2CCCN2CC)cc1 (stereo not given),5.5%,-13.4%,i,i,14.6µM*,0.0%
Cc1ccccc1-n1c(SCC(=O)Nc2ccccc2Cl)nc2n[nH]c(C)c2c1=N,-6.4%,u,i,u,u,u
O=C(c1ccc2c(=O)n(Cc3ccco3)c(=S)[nH]c2c1)N1CCN(Cc2ccc3c(c2)OCO3)CC1,x,-10.0%,x,x,x,-11.4%
Cc1ccn2c(=O)c(NC(=O)c3cccc([N+](=O)[O-])c3C)c(C)nc2c1,x,x,i,u,x,x
Cc1ccc(S(=O)(=O)[N-]c2nc3ccccc3nc2-n2cc[n+](CCC(C)C)c2)cc1,17.2%,-25.3%,i,i,-14.6%,-4.3%
O=C(CSCc1cnn(-c2ccccc2)c1-n1cccc1)NCc1ccccn1,-1.5%,-9.8%,i,i,10.0%,-2.6%
COc1ccccc1N1CCN(C(=O)c2c(-c3ccccc3)noc2C)CC1,u,u,u,4.61µM*,11.2µM*,14.6µM*
COC(=O)C1=CN(c2ccc(N3CCOCC3)cc2)C(N)=C(C#N)C1c1ccccc1 (stereo not given),x,-14.4%,i,u,x,-9.6%
O=C1c2cccc(OCC(=O)N3CCCc4ccccc43)c2CCN1Cc1ccc(F)cc1,10.3%,-23.7%,9.2µM*,u,14.6µM*,-25.0%
O=C(/C=C/c1ccc(N2CCCCC2)c([N+](=O)[O-])c1)c1ccc(O)cc1,u,18.4µM*,u,u,21.4%,18.4µM*
COc1ccc(S(=O)(=O)N2CCCC2CNC(=O)C(=O)Nc2cccc(F)c2)cc1 (stereo not given),0.7%,-0.3%,4.11µM*,i,2.5%,-9.2%
CCn1c(C)nc2cc(C(=O)N/N=C(\C)c3ccc(OC)cc3O)ccc21,7.5%,u,u,i,-14.2%,14.6µM*
O=C1N=c2ccccc2=C1c1sc(=S)n(Cc2ccccc2Cl)c1O,16.4µM*,11.6%,u,u,1.3%,3.5%
Clc1cccc(-c2cc3nc4c(c(NCc5ccco5)n3n2)CCCC4)c1,u,u,20.6µM*,i,23.1%,-14.4%
Cc1ccccc1C(=O)N1CCCC(CCC(=O)N2CCN(c3ccccn3)CC2)C1 (stereo not given),-6.1%,-0.3%,i,i,2.5%,-23.5%
Cc1cc([N+](=O)[O-])ccc1NCc1ccccc1[N+](=O)[O-],1.1%,-11.9%,i,u,18.6%,-12.5%
O=c1[nH]c(CN2CCN(S(=O)(=O)/C=C/c3ccccc3)CC2)nc2cc(Cl)ccc12,u,9.2µM*,u,23.1µM*,18.4µM*,20.6µM*
COc1cccc(/C(O)=C2/C(=O)C(=O)N(c3cc(C)on3)C2c2cccs2)c1 (stereo not given),-2.4%[9.22 µM],u,i,i,u,u
Cc1ccc(-n2cccn2)cc1,-3.6%,12.4%,i,i,-1.0%,23.6%
CCOC(=O)/C(Sc1nc(-c2ccccc2)cc(-c2ccccc2)c1C#N)=C(\C)O,11.6µM*,11.5%,i,i,3.66µM*,10.3%
CC(C)CCNC(=O)c1cc(-c2ccco2)nc2ccccc12,-0.7%,0.0%,9.2µM*,i,7.6%,-1.8%
O=C(Cc1ccc2c(c1)OCCO2)N1CCN(S(=O)(=O)c2cccs2)CC1,-4.3%,3.6%,u,i,-0.5%,3.8%
SMILES,SW480 rereplic,HT1080-NT tox,KB-V1 cytotox,KB-3-1 tox,MCF10A rerep,HT1080 IDH1KD tx
Cc1[nH]nc2c1C(c1ccc(-c3ccccc3C#N)o1)C(C#N)=C(N)O2 (stereo not given),-13.8%,u,i,i,-4.6%,11.2µM*
O=C(C[N+]12CCCc3cccc(c31)CCC2)c1ccc2ccc3cccc4ccc1c2c34,x,x,i,u,x,x
CSc1nnc(C2CCN(CC(=O)Nc3ccccc3N3CCOCC3)CC2)n1C(C)C,-4.9%,13.7%,u,i,11.3%,6.4%
O=C(CCC(=O)N1CCCCCC1)Nc1ccc([N+](=O)[O-])cc1,18.4%,6.51µM*,i,i,3.9%,u
C/C(=N\NC(=S)NCc1ccccc1)c1ccccc1,13.7%,2.2%,i,i,5.4%,-13.3%
CCOc1ccccc1C(=O)Nc1ccc2nc(N3CCN(c4ncccn4)CC3)cc(C)c2c1,u,u,8.2µM*,14.6µM*,8.2µM*,u
Cc1ccc(S(=O)(=O)/N=C2\C(=O)c3ccccc3C([O-])=C2n2cc[n+](CCC(C)C)c2)cc1,2.2%,u,u,i,-4.9%,10µM*
COc1ccc(NC(=O)CSc2nccn2-c2ccccc2)cc1,-2.4%,11.8%,i,i,-1.0%,11.5%
CSc1nnc(C)c(/C=C/NOCc2cccc(F)c2)n1,1.7%,-4.6%,i,i,19.8%,-6.8%
C=C(C)C(=O)NNc1ccccc1,u,7.31µM*,i,i,u,20.6µM*
CCOCCCNC(=S)Nc1ccc2nc(N3CCCC3)cc(C)c2c1,-62.4%,0.0%,7.31µM*,i,1.4%,-27.2%
Cc1ccsc1CN1CCc2nc(N3CCN(c4ccccc4F)CC3)ncc2C1,x,x,i,i,x,x
CC(=O)c1ccccc1NC(=O)CSCc1nc2sc(C)c(C)c2c(=O)[nH]1,-5.0%,-6.5%,u,i,3.1%,-2.4%
